# Source: PubChem BioAssay AID504339 (National Center for Advancing Translational Sciences (NCATS), 2011)
# Among all 390,000 compounds or so, about 17,000 (4.4%) were called active. Not shown: some 8% with an inconclusive outcome. This is one part of a sample in which actives are shown more often than they occur. The call rests on the fitted dose curve; in most records, active means well fitted inhibition curve with a large enough effect; inconclusive means small, poorly fitted or top-dose-only effect; inactive means no such curve, though single readings can be large or run the other way.
# Target: Lysine-specific demethylase 4A (Homo sapiens) (UniProt O75164)
# Assay: qHTS Assay for Inhibitors of JMJD2A-Tudor Domain; further: nearly all actives have a fitted effect of over 50% in size
# Details: AlphaScreen JMJD2A-Tudor / H3K4me3 peptide binding; series mostly up to 114 µM; activity change, negative = inhibition: at the top concentration
# On the % scale 0 is the no-effect control and ±100 the full control effect; potency means the concentration at half of the fitted maximal effect.
# Chain of Lysine-specific demethylase 4A (Homo sapiens) (O75164 whole entry, looked up, the tested form may be a part): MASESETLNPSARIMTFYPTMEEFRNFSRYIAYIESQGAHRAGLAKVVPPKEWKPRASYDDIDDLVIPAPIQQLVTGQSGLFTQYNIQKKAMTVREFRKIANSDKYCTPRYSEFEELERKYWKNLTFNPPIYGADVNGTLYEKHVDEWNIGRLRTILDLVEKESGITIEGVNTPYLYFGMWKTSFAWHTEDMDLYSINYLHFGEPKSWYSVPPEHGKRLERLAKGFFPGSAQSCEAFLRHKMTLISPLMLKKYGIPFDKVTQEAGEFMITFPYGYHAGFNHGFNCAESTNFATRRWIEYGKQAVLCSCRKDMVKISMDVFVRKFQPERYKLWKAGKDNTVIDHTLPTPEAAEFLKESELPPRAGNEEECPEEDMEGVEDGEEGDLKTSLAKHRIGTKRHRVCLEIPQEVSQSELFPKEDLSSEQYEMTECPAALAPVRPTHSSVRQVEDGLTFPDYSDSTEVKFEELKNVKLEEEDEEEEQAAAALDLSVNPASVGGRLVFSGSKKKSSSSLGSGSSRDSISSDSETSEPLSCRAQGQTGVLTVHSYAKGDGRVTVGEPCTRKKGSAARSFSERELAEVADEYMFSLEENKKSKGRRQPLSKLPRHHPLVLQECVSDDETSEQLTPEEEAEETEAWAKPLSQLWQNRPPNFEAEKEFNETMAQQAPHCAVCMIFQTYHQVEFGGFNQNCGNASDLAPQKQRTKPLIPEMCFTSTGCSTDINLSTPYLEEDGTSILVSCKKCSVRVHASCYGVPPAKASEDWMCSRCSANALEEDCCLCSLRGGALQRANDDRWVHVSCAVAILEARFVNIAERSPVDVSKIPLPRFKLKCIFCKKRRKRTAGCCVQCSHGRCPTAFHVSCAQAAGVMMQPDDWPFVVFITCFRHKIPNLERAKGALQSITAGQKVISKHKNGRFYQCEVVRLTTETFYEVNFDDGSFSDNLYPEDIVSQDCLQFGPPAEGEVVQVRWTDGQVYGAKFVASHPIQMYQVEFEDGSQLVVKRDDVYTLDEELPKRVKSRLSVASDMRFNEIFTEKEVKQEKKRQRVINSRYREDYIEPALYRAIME
Compound,"activity change, negative = inhibition",Potency
S=c1[nH]nc2c3c4c(sc3ncn12)CCCC4,,22.4 µM (active)
CCOc1cccc(C(=O)Nc2nnc(S(=O)(=O)N(C)c3ccc(C)cc3)s2)c1,5.92% (inactive),
Cc1cccc(-n2ccnc2SCC(=O)Nc2cc(C(F)(F)F)ccc2Cl)c1,-32.9% (inactive),
Cc1cccc(C(=O)N2CCc3cc(CNC(=O)Cc4ccc(F)cc4)ccc32)c1,-23.3% (inactive),
CC(=O)Nc1ccc(NC(=O)C2CCCN(S(=O)(=O)c3ccc4c(c3)CCCC(=O)N4)C2)cc1 (stereo not given),-8.41% (inactive),
Cc1nc(Cl)c(C#N)c2c1CCCC2,-0.685% (inactive),
Cc1c(C)c(C)c(S(=O)(=O)NCCc2ccccn2)c(C)c1C,,inactive
COc1ccc(Nc2cc(C(=O)NCCCN(C)c3ccccc3)c3ccccc3n2)c(OC)c1,,15.8 µM (active)
CC(=O)c1cccc(NC(=O)CSc2nc3c(c(=O)[nH]2)CCC3)c1,-18.9% (inactive),
COc1ccc(-c2nc(Cn3c(=O)cc(C)c4c(C)nn(-c5ccccc5)c43)c(C)o2)cc1OC,-13% (inactive),
CC(O)c1ccc(OCCN(C)c2ccccn2)cc1 (stereo not given),-7.12% (inactive),
O=C(Nc1ccc(CN2CCOCC2)cc1)c1cc(Cl)ccc1Cl,8.97% (inactive),
CCc1ccc(NC(=O)CN2C(=O)CCSc3ccc(S(=O)(=O)N4CCCC4)cc32)cc1,-8.95% (inactive),
CCN(CC(=O)NC1CCS(=O)(=O)C1)c1nc(-c2cccnc2)nc2ccccc12 (stereo not given),-15% (inactive),
CCOc1cccc2sc(N3CCN(C(=O)C4CC4)CC3)nc12,-8.44% (inactive),
CC1=C(C(=O)OCC(C)C)C(c2ccc(OCc3ccccc3)cc2)N2C(=O)CCSC2=N1 (stereo not given),-15.6% (inactive),
CC(=O)Nc1ccc(NC(=O)c2cc3sccc3n2Cc2ccc(F)cc2)cc1,-17.8% (inactive),
COc1ccc(C(=O)CSc2nccc(=O)[nH]2)cc1,-14.8% (inactive),
Cc1ccc(S(=O)(=O)NCCC(c2ccccc2)c2ccccc2)cc1C(=O)O,,79.4 µM (active)
CC(=O)NNc1cc(=O)c2c(=O)n(C)c(=O)n(C)c2[nH]1,,10 µM (active)

Compound,"activity change, negative = inhibition",Potency
CCCSc1nc2sc3c(c2c(=O)n1-c1cccc(Br)c1)CC(C)(C)OC3,-6.23% (inactive),
CC1=C(c2ccc(Cl)cc2)S(=O)(=O)N=C1N1CCN(c2cc(C)ccc2C)CC1,-15.2% (inactive),
CC(C)CCNc1nc(N2CCCC2)c2c(c1C#N)CCN(C)C2,,44.7 µM (active)
COc1ccc(OC)c(-n2c(-c3ccn[nH]3)n[nH]c2=S)c1,,50.1 µM (active)
COc1ccccc1-c1noc(CSc2nnc(-c3ccccc3)n2-c2ccc(C)c(C)c2)n1,-33.7% (inactive),
Cc1cc(C)c(OCC(=O)N(Cc2cccs2)C2CCS(=O)(=O)C2)c(C)c1 (stereo not given),-18.9% (inactive),
COc1ccc(CNC(=O)CSc2n[nH]c(-c3ccc(F)cc3)n2)cc1,-17.5% (inactive),
COc1ccc(C(=O)Nc2nonc2-c2ccc(OC)c(OC)c2)cc1Cl,-15.1% (inactive),
c1ccc2c(C[n+]3csc4ccccc43)cccc2c1,,17.8 µM (active)
Cc1n[nH]c(=O)n1-c1ccc(C(C)C)cc1,-2.28% (inactive),
Cc1nnc(N2CCC(C(=O)Nc3ccc(F)cc3)CC2)c2nn(-c3ccc(Cl)cc3)c(C)c12,5.17% (inactive),
CCOC(=O)CN1C(C(=O)c2ccccc2)=C(OC(=O)C(C)(C)C)c2ccccc2S1(=O)=O,-18.2% (inactive),
COc1cccc(C(=O)NCc2ccc3c(c2)CCN3C(=O)c2ccncc2)c1,-10.3% (inactive),
COC(=O)CN1C(=O)C(O)=C(C(C)=O)C1c1ccc([N+](=O)[O-])cc1 (stereo not given),,31.6 µM (active)
O=C(Oc1ccc([N+](=O)[O-])cc1)c1ccc2ccccc2n1,,28.2 µM (active)
CCc1ccc(CN(Cc2ccco2)C(=O)COc2ccc(Cl)c(C)c2)cc1,21.1% (inactive),
CC(=O)N1CCc2cc(S(=O)(=O)NC(Cc3ccccc3)C(=O)NCc3ccc(C)cc3)ccc21 (stereo not given),-24% (inactive),
Cc1nc2nc(NCc3cccc(Br)c3)[nH]n2c(=O)c1Cc1ccccc1,-9.38% (inactive),
CCOc1ccc(CCNC(=O)CN(c2ccc(C)cc2)S(=O)(=O)N(C)C)cc1OCC,-2.98% (inactive),
Cc1ccc(CNC(=O)CCC(=O)N2Cc3ccccc3Oc3ncccc32)cc1,-18.4% (inactive),

Compound,"activity change, negative = inhibition",Potency
O=C(NC1CCN(C(=S)Nc2ccc(Cl)cc2)CC1)C1CCCCC1,-8.8% (inactive),
CCN(CC)c1ccc(NC(=O)CN2CCN(CC(=O)Nc3ccc(Cl)cc3)CC2)cc1,,44.7 µM (active)
COc1ccc(OC)c(NC(=O)CCN2CCC(C)CC2)c1,-24.4% (inactive),
O=C(OCN1C(=O)c2ccccc2C1=O)/C(=C\c1ccco1)NC(=O)c1ccccc1,-32.4% (inactive),
O=C(Cc1ccccc1)Nc1ccc(NC(=O)c2cccnc2)cc1,-11% (inactive),
CN1C(=O)c2[nH]nc(-c3ccc(F)cc3)c2C1c1ccccn1 (stereo not given),7.23% (inactive),
CCOCCCNC(=O)c1c(NC(=O)c2nc(SC)ncc2Cl)sc2c1CCCC2,-9.72% (inactive),
O=C(CN1CCSCC1)N/N=C/c1ccc(F)cc1F,,10 µM (active)
COc1ccc(CN2CCNC(=O)C2CC(=O)N(C)Cc2ccccn2)cc1OC (stereo not given),,14.1 µM (active)
COC(=O)c1cccc(N(CC(=O)NCC2CCCO2)C(=O)CCC(=O)Nc2cc(C)on2)c1 (stereo not given),0.702% (inactive),
COc1ccccc1C(=O)Nc1c(C(=O)N(C)Cc2ccccc2)sc2nc(C)c(Cl)c(C)c12,-16.8% (inactive),
OC(c1ccccc1)C(CN1CCOCC1)c1ccccc1 (stereo not given),15.2% (inactive),
Cc1ccc(NC(=O)c2cc3cc(C)ccc3n2C)cc1,-7.95% (inactive),
COc1cc(CNCc2cccs2)cc(Br)c1OC,-0.752% (inactive),
Cc1ccc(C)c(CNC(=O)c2cc3ccccn3n2)c1,-3.25% (inactive),
Cc1nc2ccn(Cc3cccnc3)c(=O)c2cc1C(=O)N1CCN(c2ccccc2F)CC1,-13.7% (inactive),
CC(C)(C)c1ccc(C(=O)CSc2ncn[nH]2)cc1,,20 µM (active)
CCCN(CCC)S(=O)(=O)c1ccc(C(=O)Nc2sc3c(c2C(=O)OC)CCN(CC)C3)cc1,-9.17% (inactive),
CCOC(=O)c1cccc(NC(=O)c2cc(CN3CCCC3)on2)c1,-11.3% (inactive),
Cc1ccccc1OCC(=O)N(Cc1cccc(F)c1)C1CCS(=O)(=O)C1 (stereo not given),-5.52% (inactive),
